# Values joined by “and” are separate entries in the source; they are usually repeats but may differ in a detail not shown here. Equal entries are not always repeated. More than one record can exist for a structure, and the calls need not agree. Active and inactive are the calls of the source. The calls were made as follows: active = hit-call score of the fitted dose curve at least 0.9, where 1 is the maximum; inactive = score below 0.9.
# Assay: CCTE_Shafer_MEA_dev_burst_rate: CCTE's Neural Network Formation Assay for Burst Rate, Shafer Lab (AID 2284042)
# Procedure: CCTE_Shafer_MEA_dev assay is conducted using Axion Biosystems 48 well microelectrode array (MEA) plates and Maestro recording system. Each well of the MEA plate contains a grid of 16 microelectrodes embedded in the culture surface. Electrically active cells, such as neurons, can be cultured over the electrodes, and electrical activity in these cells can be recorded extracellularly. The spontaneous firing of neurons is captured from each electrode on a microsecond timescale providing both temporally and spatially precise data. […] The CCTE_Shafer_MEA_dev assay uses primary cultures of rat cortical neurons. Recordings are made on days post-plating 5, 7, 9 and 12. As these cultures mature over time, neural networks develop functional activity and form cohesive networks in which electrical activity can be highly coordinated. CCTE_Shafer_MEA_dev_burst_rate is 1 of 19 assay components of the CCTE_Shafer_MEA_dev assay. It measures the frequency of single-electrode bursts (temporally-clustered groups of action potential firing) as the total number of bursts divided by the length of the recording in a microelectrode array (MEA) using Axion Biosystems Maestro 768 channel amplifier with the AxIS adaptive spike detector. The mean bursting rate is averaged across the active electrodes to report a well-mean value. To collapse across multiple recordings made on days post-plating 5, 7, 9 and 12, the trapezoidal area-under-the-curve of the component is calculated.Data from the assay component CCTE_Shafer_MEA_dev_burst_rate was analyzed into 1 assay endpoint. This assay endpoint, CCTE_Shafer_MEA_dev_burst_rate, was analyzed in the negative analysis fitting direction relative to DMSO as the negative control and baseline of activity. Using a type of functional reporter, gain or loss-of-signal activity can be used to understand electrical activity.
# On the day prior to culture, each well was coated thoroughly with 150 uL of 0.05% polyethyleneimine (PEI, Sigma Cat P3143) in 50 mM HEPES (Sigma Cat H7523) at a pH of 8. The plate was incubated at 37C for one hour. PEI was rinsed out with 500 uL of sterile water three times. Plates were stored at 4C until the day of culture. This culture was plated at a seeding density of 1.5 x 10^5 cells/well on a 48-well MEA plate, prepared as described above. Cells were administered via a 25 uL media/laminin ([…]; Sigma Cat L2020-1MG) drop directly onto the microelectrode array, as adding the cells with the laminin results in better attachment than pre-coating with laminin. After 2 hours, an additional 475 uL of cortical media was added and the cells returned to the incubator. Exposure starts at day 0 of plating and is continued over twelve days of network development until the experiment is terminated. Cells are fed with fresh medium on DIV 5 and 9, following the recordings on those days. The entire volume of media in the well is exchanged and any vehicle or compound treatment is renewed. Complete details are found in OP-NHEERL/ISTD/SBB/TJS/2015-03-r0 (available on request, email shafer.tim@epa.gov). Measurement of the electrical activity is non-invasive, and recordings can be made from the same plate over multiple different days of the culture. In cortical neurons, this allows for the measurement of extracellular action potentials over the period during which networks form in the MEA plate.
SMILES,AC50,outcome
CC(C)[C@H](C(=O)O[C@H](C#N)c1cccc(Oc2ccccc2)c1)c1ccc(Cl)cc1,4.67 µM (active),
CON=C(C(=O)OC)c1ccccc1CON=C(C)c1cccc(C(F)(F)F)c1,655 nM (active) and 1.28 µM (active),
CC(Oc1cccc(Cl)c1)C(=O)O (stereo unspecified),,inactive
CCOP(=O)(OCC)Oc1cc(C)nc(C(C)C)n1,,inactive
CCOP(=O)(NC(C)C)Oc1ccc(SC)c(C)c1 (stereo unspecified),40.1 µM (active),inactive
CC(C)N(C(=O)SCC(Cl)=C(Cl)Cl)C(C)C,,inactive
CN(C)[C@@H]1C(=O)C(C(N)=O)=C(O)[C@@]2(O)C(=O)C3=C(O)c4c(O)cccc4[C@@](C)(O)[C@H]3[C@H](O)[C@@H]12,,inactive
S=C1NCCN1,,inactive
CCCSP(=O)(OCC)SCCC,,inactive
CCOP(=S)(OCC)Oc1cc(C)nc(C(C)C)n1,,inactive
O=[N+]([O-])c1cc(C(F)(F)F)c(Cl)c([N+](=O)[O-])c1Nc1ncc(C(F)(F)F)cc1Cl,0.39 µM (active),
CN1COCN(Cc2cnc(Cl)s2)C1=N[N+](=O)[O-],,inactive
CCOP(=S)(Oc1cnc(C(C)(C)C)nc1)OC(C)C (stereo unspecified),14.3 µM (active),inactive
CSC1=N[C@@](C)(c2ccccc2)C(=O)N1Nc1ccccc1,,inactive
CCOP(=S)(OCC)OC(Cl)C(Cl)(Cl)Cl (stereo unspecified),77.2 µM (active) and 23.6 µM (active),
COP(=O)(OC)C(O)C(Cl)(Cl)Cl (stereo unspecified),,inactive
C[Si](Cn1cncn1)(c1ccc(F)cc1)c1ccc(F)cc1,,inactive

SMILES,AC50,outcome
CCCSP(=O)(OCC)Oc1ccc(Br)cc1Cl (stereo unspecified),,inactive
CC(=NC#N)N(C)Cc1ccc(Cl)nc1,,inactive
CCOP(=O)(SC(C)CC)N1CCSC1=O (stereo unspecified),,inactive
COP(=O)(OC)OC(Br)C(Cl)(Cl)Br (stereo unspecified),7.93 µM (active) and 13.3 µM (active),
CCOC(=O)CC(SP(=O)(OC)OC)C(=O)OCC (stereo unspecified),,inactive
CCCCSP(=O)(SCCCC)SCCCC,71.4 µM (active),inactive
CC1=NNC(=O)N(/N=C/c2cccnc2)C1,,inactive
CCOP(=S)(OCC)Oc1ccc2c(C)c(Cl)c(=O)oc2c1,,inactive
CC[C@H](C)[C@H]1O[C@]2(C=C[C@@H]1C)C[C@@H]1C[C@@H](C/C=C(\C)[C@@H](O[C@H]3C[C@H](OC)[C@@H](O[C@H]4C[C@H](OC)[C@@H](NC)[C@H](C)O4)[C@H](C)O3)[C@@H](C)/C=C/C=C3\CO[C@@H]4[C@H](O)C(C)=C[C@@H](C(=O)O1)[C@]34O)O2,21.3 nM (active) and 3.47 nM (active),
COP(=O)(NC(C)=O)SC (stereo unspecified),,inactive
C=C(C)[C@H]1Cc2c(ccc3c2O[C@@H]2COc4cc(OC)c(OC)cc4[C@@H]2C3=O)O1,17.3 nM (active) and 6.73 nM (active),
CCOP(=S)(OCC)SCCSCC,,inactive
C[N+]1(C)CCCCC1,,inactive
CCOP(=S)(OCC)Oc1ccc([N+](=O)[O-])cc1,,inactive
C#CCC1=C(C)C(OC(=O)C2C(C=C(C)C)C2(C)C)CC1=O (stereo unspecified),,inactive
CC(C)=CC1C(C(=O)OCN2C(=O)C3=C(CCCC3)C2=O)C1(C)C (stereo unspecified),,inactive
